Test results: PubChem BioAssay (NCATS)
Inconclusive results are not listed. Activity calls are given as the source filed them. Calls follow the shape of the dose curve; as a rule, active = well fitted curve in the direction sought with a large enough effect; inconclusive = small, poorly fitted or top-dose-only effect, or another doubt; inactive = no such curve, though single readings can be large; an effect the other way counts as inactive or inconclusive. Where a SMILES comes first, the peptide text is derived from it. The star is where a group is joined. Cbz = O=C(OCc1ccccc1)*; CH2F = FC*

Experiments:
[1] = biological target: Calcium and integrin-binding protein 1 (Homo sapiens) (UniProt Q99828); experiment: Primary qHTS for Identification of Calcium Integrin Binding Protein 1 (CIB1) Competitor (AID 1508620);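 also: GST tagged CIB1 binding a fluorescein labelled alphaIIb integrin peptide tracer; top concentration of the series differs between compounds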
Chain of Calcium and integrin-binding protein 1 (Homo sapiens) (Q99828 whole entry, looked up): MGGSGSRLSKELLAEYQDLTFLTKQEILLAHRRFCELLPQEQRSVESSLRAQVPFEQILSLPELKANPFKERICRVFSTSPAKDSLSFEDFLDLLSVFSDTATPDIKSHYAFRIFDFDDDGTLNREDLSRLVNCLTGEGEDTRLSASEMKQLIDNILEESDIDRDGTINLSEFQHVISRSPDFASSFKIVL
Method in brief: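 CIB1-GST (1 uM final) and compound incubated 15 min at room temperature before adding FITC-alphaIIb peptide tracer (100 nM final). Competition for binding read by fluorescence polarization (ex 480, em 540) after another 15 min at room temperature.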

[2] = Primary qHTS for inhibitors of nuclear receptor binding SET domain protein 2 (NSD2) in an isogenic RCH-ACV NSD2 p.E1099K mutant (9B) (AID 1645876); also: nearly all actives have a fitted effect of over 70% in size
[3] = Primary qHTS for inhibitors of nuclear receptor binding SET domain protein 2 (NSD2) in an RCH-ACV wild type WT cells (2C) (AID 1645877); also: nearly all actives have a fitted effect of over 70% in size
% is scaled to controls: 0 for no effect and ±100 for the full control effect.

O=C(O)CC/C=C\C[C@H]1CO[C@@H](c2ccccc2Cl)O[C@H]1c1ccccc1O
inactive: Potency [1] | Potency [2] | Potency [3]

CC1(C)COC(=O)[C@@H]1O[C@@H]1O[C@H](CO)[C@@H](O)[C@H](O)[C@H]1O
inactive: Potency [1] | Potency [2] | Potency [3]

CC1(C)CC[C@]2(C(=O)O[C@@H]3O[C@H](CO)[C@@H](O)[C@H](O)[C@H]3O)CC[C@]3(C)C(=CCC4[C@@]5(C)C[C@H](O)[C@H](O[C@@H]6OC[C@@H](O)[C@H](O)[C@H]6O)[C@@](C)(CO)C5CC[C@]43C)C2C1 (stereo not given in full)
inactive: Potency [1] | activity change, negative = viability loss [2] 1.45% [at 9.23 µM] | activity change, negative = cell killing [3] 2.07% [at 9.23 µM]

C=C1CC23CC1CCC2C12OC(=O)C(C)(C(O)CC1O)C2C3C(=O)O (stereo not given)
inactive: Potency [1] | Potency [2] | Potency [3]

O=C(O)c1ccnc(-c2cc(C(=O)NCCc3ccccc3)ccn2)c1
inactive: Potency [1] | Potency [2] | Potency [3]

CC(C)(OC1OC(CO)C(O)C(O)C1O)C1CCC(O)(CO)C2CC(=O)C(C)(O)C2C1 (stereo not given)
inactive: Potency [1] | Potency [2] | Potency [3]

CC(=O)C1CCC(=O)N1Cc1ccccc1 (stereo not given)
inactive: Potency [1] | Potency [2] | Potency [3]

COC(=O)CC[C@H](NC(=O)[C@H](CC(C)C)NC(=O)OCc1ccccc1)C(=O)N[C@@H](Cc1cnc[nH]1)C(=O)N[C@@H](CC(=O)OC)C(=O)CF (Cbz-LE(OMe)HD(OMe)-CH2F)
inactive: Potency [1] | activity change, negative = viability loss [2] -7.97% [at 9.23 µM] | activity change, negative = cell killing [3] -7.81% [at 9.23 µM]

C[C@@H](CC[C@@H]1[C@@]2(C)CCCC(C)(C)C2CC[C@@]1(C)O)CC(=O)O (stereo not given in full)
inactive: Potency [1] | Potency [2] | Potency [3]

COc1c(-c2ccc(O)cc2)cc(OC)c2c1oc1cc(O)c(OC3OC(CO)C(O)C3O)cc12 (stereo not given)
inactive: Potency [1] | Potency [2] | Potency [3]

CC(=O)[C@@H]1C[C@H](C(C)(C)O[C@@H]2O[C@H](CO)[C@@H](O)[C@H](O)[C@H]2O)CC[C@@]2(CO)OC(=O)C[C@@H]12
inactive: Potency [1] | Potency [2] | Potency [3]

COc1c2c(c(C)c3c1C(=O)OC3)OC1(C)CC(O)C34OC(O)(CCC3(C)C1C2)OC4(C)C (stereo not given)
inactive: Potency [1] | Potency [2] | Potency [3]

COc1cc(C(C)=O)ccc1O[C@@H]1O[C@H](CO)[C@@H](O)[C@H](O)[C@H]1O
inactive: Potency [1] | Potency [2] | Potency [3]

CC(=O)OC1CC2(C)C(CCC(C)C23Cc2c(O)cc4c(c2O3)CNC4=O)C(C)(C)C1O (stereo not given)
inactive: Potency [1] | Potency [2] | Potency [3]

C=C[C@H]1[C@H](O[C@@H]2O[C@H](CO)[C@@H](O)[C@H](O)[C@H]2O)OC=C2C(=O)N3Cc4c([nH]c5ccccc5c4=O)[C@@H]3C[C@H]21
inactive: Potency [1] | Potency [2] | Potency [3]

C=C1CC[C@]2(C(=O)O[C@@H]3O[C@H](CO)[C@@H](O)[C@H](O)[C@H]3O)CC[C@]3(C)C(=CCC4[C@@]5(C)C[C@H](O)[C@@H](O[C@@H]6O[C@H](C(=O)O)[C@@H](O)[C@H](O)[C@H]6O)[C@](C)(C=O)C5CC[C@]43C)C2C1 (stereo not given in full)
inactive: Potency [1] | activity change, negative = viability loss [2] -1.03% [at 9.23 µM] | activity change, negative = cell killing [3] -2.63% [at 9.23 µM]

CC(C)c1ccc2c(c1)C(=O)CC1C(C)(C(=O)O)CCCC21C (stereo not given)
inactive: Potency [1] | Potency [2] | Potency [3]

CC(=O)O[C@@H]1C(O)C[C@@]2(C)C(CC[C@@H](C)C23Cc2c(O)cc4c(c2O3)CNC4=O)C1(C)C (stereo not given in full)
inactive: Potency [1] | Potency [2] | Potency [3]

CC1=CC(=O)CC(C)(C)[C@@]1(O)/C=C/C(C)O[C@@H]1O[C@H](CO)[C@@H](O)[C@H](O)[C@H]1O (stereo not given in full)
inactive: Potency [1] | Potency [2] | Potency [3]

CC(=O)OC[C@]12[C@H](OC(C)=O)[C@H](OC(=O)c3ccccc3)[C@@H]3[C@@H](OC(C)=O)[C@]1(OC3(C)C)[C@H](C)C[C@H](OC(=O)c1ccccc1)[C@@H]2OC(=O)c1ccccc1
inactive: Potency [1] | Potency [2] | Potency [3]
